# “And” between values parts separate entries of the source, which are not always exact repeats. Equal values may be shown once. Inconclusive results are not listed. The source made the active and inactive calls. Calls follow the shape of the dose curve; as a rule, active = well fitted cell-killing curve with a large enough effect; inconclusive = small, poorly fitted or top-dose-only effect, or effect the other way; inactive = no such curve, though single readings can be large or run the other way.
# Assay: Viability qHTS for spleen associated tyrosine kinase inhibitor (SYKi) naive MV4-11 cells (AID 1963823); also: nearly all actives have a fitted effect of over 40% in size
# Conditions: MV4-11 AML viability, CellTiter-Glo luminescence, 72 h; series mostly up to 45 µM; viability (% of control): at the top concentration
# Source text: Department of Medicine, Hematology/Oncology
# University Hospital Frankfurt, Germany.
# Trials have shown promising clinical activity of the selective SYK inhibitor entospletinib in patients with high expressing HOXA9/MEIS1 acute leukemias. As the development of resistance mechanisms is a common problem in the use of targeted drugs, we performed a chemical library screen to identify drug sensitivities in SYK inhibitor resistant AML cells. […] Glucocorticoids are potent immunosuppressants which work in part by inhibiting the transcription of cytokine genes.
# Described herein is a viability screen to look for activity in the SYK inhibitor naive cell line against four NCATS compound libraries (MIPE 5.0, NPC, NPACT, and Kinase) totaling 11372 compounds. Active hits were reacquired for confirmation and further secondary assay testing.
# SEQUENCE No. (e.g., 1, 2, 3, etc.); […] (e.g., Cells, Incubation, Reagent, etc.); VALUE; DESCRIPTION.
# 1; Media; 2uL; white, solid-bottom Corning assay plate.
# 2; Compounds; 23nL; Echo acoustic dispenser.
# 3; Cell; 5uL; 500 cells per well.
# 4: Incubation; 72hr; 37 C, 5% CO2, 95% humidity.
# 5; Reagent; 3uL; CellTiter-Glo reagent (Promega).
# 6; Incubation; 10min; room temperature.
# 7; Detection; Luminescence; ViewLux plate reader (PerkinElmer).
# NOTES (numbers refer to Sequence numbers above
# 1. Quantitative high-throughput screening (qHTS) of small molecule compounds was conducted on naive SYKi MV4-11 cell line.
# 2. Twenty-three nanoliter of small molecule compounds were added to each assay plates using the Echo acoustic dispenser (Beckman Coulter).
# 3. Cells were seeded into the assay plates at a final density of 500 cells in 5uL of media per well using the Multi-drop Combi dispenser.
# 4. Plates were covered with stainless steel gasketed lids and incubated for 72 hours at standard cell culture conditions.
# 5. Viability was assessed by adding 3uL of CellTiter-Glo detection reagent (Promega).
# 6. Plates were covered with gasket lids and incubated for 10 minutes at room temperature.
# 7. Luminescence was measured on a ViewLux plate reader (PerkinElmer).
# Potency is read from the fitted curve at half-maximal effect.
Compound,viability (% of control),Potency
COc1nccnc1NS(=O)(=O)c1ccc(N)cc1,85% (inactive),
CCOC(=O)C1=C[C@]2(CC)CCCN3CCc4c(n1c1ccccc41)[C@@H]32,,13.3 µM (active)
C=C1[C@@H](C2=CC(=O)OC2)CC[C@@]2(O)[C@@H]1CC1[C@H]2CC[C@@H]2C[C@@H](O[C@H]3O[C@@H](C)[C@@H](O[C@@H]4O[C@H](CO[C@@H]5O[C@H](CO)[C@@H](O)[C@H](O)[C@H]5O)[C@@H](O)[C@H](O)[C@H]4O)[C@H](OC)[C@H]3O)CC[C@]12C (stereo not given in full),,2.19 µM (active)
NS(=O)(=O)c1cc(-c2nn[nH]n2)c(NCc2cccs2)cc1Cl,97% (inactive),
O=C(O)c1cn(C2CC2)c2cc(N3C[C@@H]4C[C@H]3CN4)c(F)cc2c1=O,52.8% (inactive),
O=C(CCN1CCN(C(=O)OCc2cc(Cl)cc(Cl)c2)CC1)c1ccc2[nH]c(=O)oc2c1,,20.6 µM (active) and 8.33 µM (active)
c1ccc(-c2cnn3cc(-c4ccc(OCCN5CCOCC5)cc4)cnc23)cc1,,0.0184 µM (active)
C=CC(=O)Nc1cccc(Nc2nc(Nc3ccc(Oc4ccnc(C(=O)NC)c4)cc3)ncc2F)c1,,4.61 µM (active) and 2.63 µM (active)
CCC(C)C1NC(=O)C(Cc2ccccc2)NC(=O)C(CCCCCC(=O)C(O)CO)NC(=O)C2CCCCN2C1=O (stereo not given),,2.43 µM (active)
O=C(C[C@@H]1C/C=C\CCC(=O)O[C@H](c2ccccc2)CNC1=O)NCc1ccc(Cl)cc1,,4.68 µM (active)
O=C(/C=C/c1ccc(O)cc1)OC[C@H]1O[C@@H](O/C(=C\c2ccccc2)C(=O)O)[C@H](O)[C@@H](O)[C@@H]1O,82% [at 17.3 µM] (inactive),
CC(C)c1cc2c(cc1S(=O)(=O)O)[C@@]1(C)CCC[C@@](C)(C(=O)O)[C@@H]1CC2,71.8% (inactive),
CC(=O)CC(=O)Nc1ccc(Cl)c(C(F)(F)F)c1,,9.2 µM (active)
COC(=O)[C@H](O)[C@H]1C(C)(C)[C@H](OC(C)=O)[C@@]2(O)C(=O)[C@]1(C)C1CC[C@]3(C)C(CC(=O)O[C@H]3c3ccoc3)[C@]13O[C@@H]32 (stereo not given in full),72.5% [at 17.3 µM] (inactive),
Cc1cn([C@@H]2C[C@@H](O)[C@H](CO)O2)c(=O)[nH]c1=O,82.9% (inactive),
CS(=O)(=O)N1CCc2c(-c3cnc(N)nc3)nc(N3CCOCC3)nc21,,1.86 µM (active)
CC(C)NC(=O)C1CCC(n2c(NC(=O)c3ccc(F)cc3)nc3ccc(CN4CCC(C(C)(C)O)CC4)cc32)CC1 (stereo not given),,1.02 µM (active)
COc1ccc(/C=C/C(=O)O[C@@H]2[C@@H](OC(C)=O)[C@@H](OC(C)=O)[C@H](O[C@H]3[C@@H]4C=CO[C@@H](O[C@@H]5O[C@H](CO)[C@@H](O)[C@H](O)[C@H]5O)[C@@H]4[C@@]4(CO)O[C@@H]34)O[C@H]2C)cc1,72.7% [at 17.3 µM] (inactive),
CC(=O)Nc1ccc(O)cc1,73.3% (inactive),
C=C[C@@](C)(O)CC/C=C(\C)C(=O)O[C@@H]1[C@@H]2O[C@]2(C)[C@H]2[C@H](O[C@@H]3O[C@H](CO)[C@@H](O)[C@H](O)[C@H]3O)OC=C[C@@]12O,91.8% [at 17.3 µM] (inactive),

Compound,viability (% of control),Potency
CC(C(=O)O)c1ccc(C(=O)c2ccccc2)s1 (stereo not given),72.9% (inactive),
COC1=Cc2c(nc3n(c2=O)C(C)C(=O)NC3(O)C(C)C)OC=C1 (stereo not given),62.6% (inactive),
C=C1[C@H](OC(C)=O)[C@H]2[C@@H](OC(=O)c3ccccc3)[C@@H](C)C[C@]2(O)[C@@H](OC(C)=O)[C@H](C)/C=C/C(C)(C)C(=O)[C@H](OC(C)=O)[C@H]1OC(C)=O,81.5% [at 17.3 µM] (inactive),
Cc1cc2c(C(C)C)c(O)c(O)c(C=O)c2c(O)c1-c1c(C)cc2c(C(C)C)c(O)c(O)c(C=O)c2c1O,,6.61 µM (active)
COc1cc(C)c(C(=O)O[C@H]2[C@@H](O)[C@H](n3ccc(=O)[nH]c3=O)O[C@@H]2CO)c(OC)c1,78.8% [at 17.3 µM] (inactive),
Cc1cnn(-c2ccccc2)c1NC(=O)COCc1ccccc1,74.7% (inactive),
O=C(Nc1cccnc1)N1CCC(Cc2cccc(Oc3ccc(C(F)(F)F)cn3)c2)CC1,,3.66 µM (active) and 4.17 µM (active)
O=C(c1ccc(OCCN2CCCCC2)cc1)c1c(-c2ccc(O)cc2)sc2cc(O)ccc12,,14.8 µM (active) and 16.4 µM (active)
COC(=O)C(CC1(O)c2ccccc2N2C(=O)C(C)(C)N(O)C21)n1cnc2ccccc2c1=O (stereo not given),68.9% [at 17.3 µM] (inactive),
COc1ccc(-c2cnc(-c3cccc4c3-c3ccccc3C4=O)o2)cc1,,0.0893 µM (active)
Cn1cnc(-c2cc3nccc(Oc4ccc(NC(=S)NC(=O)Cc5ccccc5)cc4F)c3s2)c1,,0.0259 µM (active)
O=C(NCc1ccc(S(=O)(=O)c2cccc(C(F)(F)F)c2)cc1)c1cnc2[nH]ncc2c1,,0.0118 µM (active)
COc1c(C)c(C(=O)c2ccc(N)c(C(=O)O)c2)n2ccccc12,,inactive
C[C@@H]1CN(Cc2ncccn2)C[C@H]1c1nc2c(cnn2C2CCOCC2)c(=O)[nH]1,69.1% (inactive),
NCCCCCC(=O)O,79.5% (inactive),
CC1OC(O[C@@H]2[C@H](O)[C@@H](OC3OC(CO)C(O)C(O)C3O)[C@H](OC(=O)[C@]34CCC(C)(C)C[C@H]3C3=CCC5[C@@]6(C)CC[C@H](O[C@@H]7O[C@H](C(=O)O)[C@@H](O)[C@H](O[C@@H]8OC[C@@H](O)[C@H](O)[C@H]8O)[C@H]7O[C@@H]7O[C@H](CO)[C@H](O)[C@H](O)[C@H]7O)[C@@](C)(C=O)C6CC[C@@]5(C)[C@]3(C)C[C@H]4O)O[C@@H]2C)C(O)C(O)C1OC1OCC(O)C(O)C1O (stereo not given in full),87.4% [at 4.97 µM] (inactive),
Cc1ccc(-c2ncccn2)c(C(=O)N2C[C@H](COc3ccc(F)cn3)CC[C@H]2C)c1,42.1% (inactive),
CNS(=O)(=O)Nc1nccc(Cc2c(C)c3ccc(Oc4ncccn4)cc3oc2=O)c1F,,0.417 µM (active)
C[C@]1(Cn2ccnn2)[C@H](C(=O)O)N2C(=O)C[C@H]2S1(=O)=O,75.7% (inactive),
CNC(=S)NS(=O)(=O)c1cc(CCNC(=O)c2cc(Cl)ccc2OC)ccc1OC,78.2% (inactive),

# Source: PubChem BioAssay (NCATS)
